Rows were chosen to be rich in hits. Some 9% of all compounds tested hit in one or more screens of this group.
BAZ2B inh: blocks human BAZ2B. 4.4% of 360,000 active. AlphaScreen BAZ2B-H3K14Ac peptide displacement. Potency, µM (titrated, usually from 114 µM), inactives show at the highest dose activity change, negative = inhibition, most hits filed as inhibitors. AID 504333; also: % is scaled to controls: 0 for no effect and ±100 for the full control effect; nearly all actives have a fitted effect of over 60% in size
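Complex of BAZ2B and biotin-H3K14Ac (50 nM apiece) forms over 30 min at RT, then faces library compounds up to 110 uM for another 30 min; AlphaScreen beads added, 20 min dark incubation, luminescence read.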
PLK1 PBD inh: inhibitors of human PLK1 polo-box domain binding; P53350; Plk1 PBD binding of FITC phosphopeptide, fluorescence polarization; Potency, µM, for the others: max response, negative = inhibition, hits mostly inhibitors; 2.8% of 360,000 active; AID 720504; also: series mostly up to about 57 µM; % is scaled to controls: 0 for no effect and ±100 for the full control effect; nearly all actives have a fitted effect of over 65% in size
G9a inh: G9a (human) methyltransferase inhibition | Q96KQ7 | G9a H3K9 monomethylation, AlphaScreen, 2 h | Potency, µM (top dose mostly 102 µM), for inactives: top-dose activity, negative = inhibition, most hits filed as inhibitors | 8.8% of 350,000 active | AID 504332; also: % is scaled to controls: 0 for no effect and ±100 for the full control effect; nearly all actives have a fitted effect of over 75% in size
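Chemiluminescent proximity detection of H3K9 monomethylation, read after 10 min bead incubation in the dark. Reaction: 20 nM G9a, 500 nM biotin-H3K9 peptide, 20 uM SAM cofactor, 2 h, room temperature, following 15 min enzyme-compound preincubation.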
JMJD2A Tudor inh: inhibitors of human JMJD2A Tudor domain; AlphaScreen JMJD2A-Tudor / H3K4me3 peptide binding; Potency, µM (titrated, usually from 114 µM), inactives show top-dose activity change, negative = inhibition, hits mostly inhibitors; 4.4% of 390,000 active; AID 504339; also: % is scaled to controls: 0 for no effect and ±100 for the full control effect; nearly all actives have a fitted effect of over 50% in size
12-LOX inh: ALOX12 (human) lipoxygenase inhibition; P18054; Potency, µM (top dose mostly 108 µM), for the others: top-dose activity change, negative = inhibition, hits mostly inhibitors; 1.1% of 580,000 active; purified 12hLO, xylenol orange hydroperoxide absorbance; AID 1671190; also: % is scaled to controls: 0 for no effect and ±100 for the full control effect
Target sequence (P18054 whole entry, looked up): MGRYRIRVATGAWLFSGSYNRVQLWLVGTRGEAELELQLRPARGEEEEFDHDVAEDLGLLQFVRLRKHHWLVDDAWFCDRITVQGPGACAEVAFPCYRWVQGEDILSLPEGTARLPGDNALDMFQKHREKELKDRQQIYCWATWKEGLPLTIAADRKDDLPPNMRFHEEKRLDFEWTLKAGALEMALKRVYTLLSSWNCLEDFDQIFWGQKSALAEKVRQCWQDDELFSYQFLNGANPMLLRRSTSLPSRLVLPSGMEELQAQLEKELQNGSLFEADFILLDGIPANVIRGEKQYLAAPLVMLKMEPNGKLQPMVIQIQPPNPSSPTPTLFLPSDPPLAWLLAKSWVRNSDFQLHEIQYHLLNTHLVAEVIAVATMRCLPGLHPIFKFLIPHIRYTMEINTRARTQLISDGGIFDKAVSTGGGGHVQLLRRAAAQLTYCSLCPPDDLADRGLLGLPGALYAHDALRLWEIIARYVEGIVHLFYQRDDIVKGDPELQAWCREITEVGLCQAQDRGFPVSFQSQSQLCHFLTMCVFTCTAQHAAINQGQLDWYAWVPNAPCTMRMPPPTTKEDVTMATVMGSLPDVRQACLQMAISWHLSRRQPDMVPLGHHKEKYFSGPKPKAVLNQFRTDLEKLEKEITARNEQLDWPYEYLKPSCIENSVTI
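Purified human 12hLO at 150 nM in 25 mM Hepes, 0.01% Triton X-100, pH 7.0, preincubated 15 min at room temperature with compound. Reaction started with 40 uM arachidonic acid, 30 min at room temperature. Hydroperoxide measured by Fe-xylenol orange, 573/405 nm absorbance ratio.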
HP1b chromo inh: HP1-beta chromodomain-methylated histone interaction inhibition | P83916 | AlphaScreen HP1-beta / biotin-H3K9me3 peptide binding | Potency, µM (highest dose often 114 µM), for the others: at the highest dose activity change, negative = inhibition, usual class: inhibitors | 0.56% of 390,000 active | AID 540317; also: nearly all actives have a fitted effect of over 70% in size
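HP1-beta protein (50 nM final) preincubated 30 min at room temperature with biotinylated H3(1-18)K9me3 peptide (50 nM) in PBS pH 7.4, 0.01% Tween-20, then compound added for 30 min. AlphaScreen streptavidin donor/nickel chelate acceptor beads (10 ug/mL final), 30 min dark, luminescence read.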
* marks the source's active call; other numbers are inactive results; ? = inconclusive; . = no result given; ! = repeats disagree; [ ] = another dose, or the depositor's remark. Calls follow the shape of the dose curve; as a rule, active = well fitted curve in the direction sought with a large enough effect; inconclusive = small, poorly fitted or top-dose-only effect, or another doubt; inactive = no such curve, though single readings can be large; an effect the other way counts as inactive or inconclusive. Potency is read from the fitted curve at half-maximal effect.

SMILES | BAZ2B inh | PLK1 PBD inh | G9a inh | JMJD2A Tudor inh | 12-LOX inh | HP1b chromo inh
O=C(CSC(=S)N1CCCC1)c1cc(Br)cc(Br)c1O | 40µM* | ? | 20µM* | ? | 14µM* | ?
CC1CCc2c(sc3[nH]c(=S)n(C)c(=O)c23)C1 (centres undefined) | 5% | 11µM* | 3.5µM* | ? | -27% | ?
NCC(O)COCCC12CC3CC(CC(C3)C1)C2 (centres undefined) | -7% | -4% | -9%[12.7 µM] | -15% | -9% | 48%
COCCN1C(=O)N(c2cccc(C)c2)C(=O)C1CC(=O)Nc1ccc(OC)cc1 (centres undefined) | -18% | 1% | -7% | -16% | 1% | 16%
COc1ccc(/C=N/Nc2ccc([N+](=O)[O-])cc2)cc1O | 50µM* | 21% | ? | ? | ? | ?
O=c1[nH]c(=S)[nH]c2c1C(c1cc([N+](=O)[O-])c(N3CCOCC3)cc1N1CCOCC1)O2 (centres undefined) | -16% | -9% | 45µM* | -35% | ? | 12%
CC(=O)Nc1ccc(S(=O)(=O)Nc2ccc(S(=O)(=O)Nc3ncccn3)cc2)cc1 | -2% | 9% | -5%[59 µM] | 8% | 4% | 35%
C/C(=N\Nc1ccc(S(=O)(=O)Nc2ccccc2)cc1[N+](=O)[O-])c1ccc(N2CCOCC2)cc1 | ? | -14% | ? | ? | -2% | ?
Nc1nc2cc(S(=O)(=O)N3CCOCC3)ccc2o1 | . | 5.3µM* | . | ? | ? | ?
CCOC(=O)CN1C(=O)S/C(=C/c2ccco2)C1=O | ? | -6% | ? | 3% | 28% | 24%
CCOc1ccccc1Nc1nnc(SCC(=O)Nc2nc(-c3ccc(OC)cc3)cs2)s1 | -9% | -20% | 8.9µM* | ? | 14% | 33%
COC(=O)C1=C(C)N(c2ccc(F)c(Cl)c2)C(=O)C1 | -10% | -9% | ? | -11% | ? | 15%
OC(c1ccco1)c1nc(-c2cccs2)cs1 (centres undefined) | . | -8% | . | . | 18µM* | .
CC(=O)Oc1c(S(=O)(=O)c2ccc(C)cc2)c(C)nn1-c1ccccc1 | -22% | -29% | 11µM* | -31% | ? | 26%
Nc1c(S(=O)(=O)c2cccs2)c2nc3ccccc3nc2n1CCc1ccccc1 | -2% | . | 7%[59 µM] | . | 0% | .
Cc1nc(SCC(=O)N2CC(=O)Nc3ccccc32)nc(C)c1C | 4% | -9% | 32µM* | -13% | 8% | 30%
Cc1cc(COc2ccc(C(=O)c3ccc(F)cc3)cc2)no1 | . | . | . | . | -15% | .
CCC(C)NC(=O)COC(=O)Cc1sc(N)nc1-c1ccc(C)cc1 (centres undefined) | -12% | -13% | -10%[59 µM] | -20% | -14% | -14%
Cc1cccc2c(C(=O)O)cc(-c3ccco3)nc12 | . | . | . | . | 8.9µM* | .
C/C=C/c1ccc(OCC(O)CNCC(c2ccc(OC)cc2)N(C)C)c(OC)c1 (centres undefined) | 18µM* | 2% | ? | 22µM* | -20% | -15%
COCCn1c(SCC(=O)NCCc2ccccc2)nnc1-c1ccco1 | -1% | -6% | 45µM* | -8% | 6% | 36%
Clc1ccc(OCCCNCc2ccccc2)c(Br)c1 | ? | -4% | 13µM* | 10µM* | ? | -22%
COC(=O)C1=C(O)/C(=C\c2ccc(OCC(=O)Nc3ccccc3OC)cc2)N=C1C | -22% | 21µM* | 17% | ? | -15% | 19%
CCCCn1cnc2c(=S)nc(N)[nH]c21 | ? | -8% | 6.3µM* | 11µM* | ? | -13%
Cc1ccccc1S(=O)(=O)NC(=NCc1ccc(F)cc1)c1ccccc1 | . | 0% | . | -6% | 9% | 25%
SMILES | BAZ2B inh | PLK1 PBD inh | G9a inh | JMJD2A Tudor inh | 12-LOX inh | HP1b chromo inh
CNC(=S)N(CCc1c(C)[nH]c2ccc(Cl)cc12)Cc1cccnc1 | 71µM* | -3% | 6%[2.33 µM] | ? | -6% | -12%
CCOC(=O)c1cc(-c2nnc(SCC(=O)Nc3ccc(F)cc3)o2)c(C)nc1C | 1% | 21µM* | ? | -21% | -7% | ?
Cc1ccccc1CC(=O)Nc1ccc2c(c1)CCC2 | -6% | -7% | 3% | -1% | ? | 28%
CCc1ccc(NC(=O)c2ccccc2SCC(=O)NCc2ccco2)cc1 | . | . | . | . | 5.6µM* | .
NC(=O)NC(=O)COC(=O)CCCSc1nc2ccccc2s1 | -1% | 21µM* | 13% | -4%[11.4 µM] | 7% | 6%
O=C(NC(=S)N1CCN(c2ccc(F)cc2)CC1)c1cccs1 | ? | -1% | 50µM* | -32% | 0% | 13%
CCOC(=O)c1sc(N(C)C)nc1-c1ccccc1 | 10% | ? | ? | 0% | 0% | 12%
Cc1cccc(C)c1N1CCN(S(=O)(=O)N(C)C)CC1 | 0% | 2% | 22% | -3% | ? | 43%
O=C(Nc1ccc(-n2nncc2-c2ccco2)cc1)c1ccc(F)cc1 | ? | -17% | 50µM* | ? | -13% | ?
CCN(CC)c1ccc(NC(=O)c2cccc(F)c2)c(C)c1 | -10%[57.1 µM] | -3% | 28µM* | ? | ? | -17%
CCN(CC(=O)Nc1ccccc1OC)CC(=O)Nc1ccccc1C(F)(F)F | . | -11% | 4% | -3% | 21% | 25%
COCCNS(=O)(=O)c1cc(C(=O)O)cc(-c2c(C)cccc2C)c1 | . | . | . | . | 10% | .
CC(=O)c1ccc(N=Nc2ccc(N(C)C)cc2)cc1 | 1.1µM* | -20% | -51% | -31% | 1% | -19%
CCOc1ccc(C(C(=O)NC2CCCC2)N(CCCO)C(=O)c2ccc(-c3ccccc3)[nH]2)cc1 (centres undefined) | ? | -10% | 50µM* | ? | -12% | -17%
COc1ccc(-c2[nH]ncc2-c2nc(C)cs2)c(O)c1 | ? | ? | ? | -28% | 0% | -30%
O=C(CSCc1ccccc1)NCCCN1CCOCC1 | -1% | -22% | 22% | -15% | 8% | 39%
CC(C)(C)S(=O)(=O)/C(C#N)=N/Nc1ccc(S(C)(=O)=O)cc1 | -15% | 21µM* | -44% | -5%[11.4 µM] | -7% | 3%
Cc1ccc(OCCN)c(C)c1 | . | . | . | . | -7% | .
CCOC(=O)CC1C(=O)NCCN1c1nc2ccc(C)cn2c(=O)c1/C=C1\SC(=S)N(C(C)CC)C1=O (centres undefined) | 28µM* | . | . | . | . | .
CNC(=O)c1[nH]cnc1C(=O)Nc1ccccn1 | 56µM* | 3% | . | ? | 9% | -2%
C=CCn1c(SCC(=O)C(C)(C)C)nnc1-c1cccs1 | 6% | -8% | -42%[59 µM] | -7% | -4% | 24%
CCOC(=O)c1ccc(NC(=O)N2CCOCC2)cc1 | ? | -2% | -4% | -4% | 26% | 19%
CCCn1c(SCC(=O)N2CCCC(C)C2)nnc1-c1cccnc1 (centres undefined) | -4% | 30µM* | . | ? | 13% | -22%
CC(C)N(Cc1ccccc1)C(=O)c1ccc2nsnc2c1 | 20% | -4% | -7% | -9% | -25% | 14%
CCOc1cc(=O)n2c(c1C(=O)NCc1ccccc1F)CCCC2 | . | . | . | . | 4% | .

Bioassay records (PubChem BioAssay)
